ChEMBL document CHEMBL1961873, “Compounds: GSK PKIS; Assays: Nanosyn kinase panel” (2012)

molecular target: T1, cGMP-dependent protein kinase 1 (Homo sapiens) (UniProt Q13976); settings: at 0.1 µM
T1 sequence (whole entry): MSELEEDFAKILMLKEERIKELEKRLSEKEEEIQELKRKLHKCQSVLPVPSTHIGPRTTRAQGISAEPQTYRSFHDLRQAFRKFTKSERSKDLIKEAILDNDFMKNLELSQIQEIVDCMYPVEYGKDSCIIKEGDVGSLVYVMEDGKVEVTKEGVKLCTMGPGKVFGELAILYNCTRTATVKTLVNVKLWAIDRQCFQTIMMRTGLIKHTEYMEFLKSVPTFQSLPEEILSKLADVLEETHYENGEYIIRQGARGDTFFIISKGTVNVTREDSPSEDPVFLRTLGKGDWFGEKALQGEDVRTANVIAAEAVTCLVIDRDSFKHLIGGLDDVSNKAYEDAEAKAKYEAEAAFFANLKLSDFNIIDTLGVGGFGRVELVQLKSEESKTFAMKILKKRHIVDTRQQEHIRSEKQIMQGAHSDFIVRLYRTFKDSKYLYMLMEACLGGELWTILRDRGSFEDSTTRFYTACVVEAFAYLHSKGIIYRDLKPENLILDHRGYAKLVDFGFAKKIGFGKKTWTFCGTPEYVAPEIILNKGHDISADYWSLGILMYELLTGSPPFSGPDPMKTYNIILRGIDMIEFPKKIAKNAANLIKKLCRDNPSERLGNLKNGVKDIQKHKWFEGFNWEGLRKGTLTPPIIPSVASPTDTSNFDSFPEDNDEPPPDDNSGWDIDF

Row | Compound | inhibition [%]
1 | CC(C)(CO)CNC(=O)c1ccc2c(c1)/C(=N/Nc1ccc(S(N)(=O)=O)cc1)C(=O)N2 | 0.66
2 | O=C(Nc1n[nH]c2cc(-c3ccc(F)cc3)ccc12)C1CC1 | 4.3
3 | NC(=O)c1sc(-n2cnc3ccc(C(F)(F)F)cc32)cc1OCc1ccccc1Br | 3.55
4 | CCn1c(-c2nonc2N)nc2ccccc21 | 6.5
5 | c1ccc(-c2nc3n(c2-c2ccc4c(c2)OCO4)CCC3)nc1 | 2.47
6 | CCNC(=O)O[C@H]1CN[C@H](C#Cc2cc3ncnc(Nc4ccc(OCc5cccc(F)c5)c(Cl)c4)c3s2)C1 | 2.33
7 | CCn1c(-c2nonc2N)nc2cnc(Oc3cccc(NC(=O)c4ccc(N(C)C)cc4)c3)cc21 | 56.1
8 | CC(=O)Nc1cccc(C#Cc2cncnc2Nc2ccc(OCc3cccc(F)c3)c(Cl)c2)c1 | 3.13
9 | N#Cc1c(NC(=O)c2ccc(F)cc2)sc2c1CCCC2 | 0.21
10 | CS(=O)(=O)CCNCc1coc(-c2ccc3ncnc(Nc4ccc(OCc5ccccc5)cc4)c3c2)c1 | 1.72
11 | N#Cc1c(NC(=O)CN2CCOCC2)sc2c1CCCC2 | 3.2
12 | NS(=O)(=O)c1ccc(Nc2ncc(-c3ccccc3)o2)cc1 | 1.9
13 | COc1cc(/C=N/Nc2ncnc3[nH]ncc23)ccc1O | 3.83
14 | COC(=O)Nc1nc2ccc(Oc3ccc(NC(=O)Nc4cccc(Cl)c4)cc3)cc2[nH]1 | 0.03
15 | CNC(=O)c1cncc(/C=C/c2ccccc2Cl)c1 | 1.15
16 | COc1cc(N2CCN(C(C)C)CC2)ccc1Nc1nc(Nc2ccc(F)cc2C(N)=O)c2cc[nH]c2n1 | 11.5
17 | Clc1ccc(-c2nn3ncccc3c2-c2ccnc(Nc3ccccc3)n2)cc1 | 3.3

Row | Compound | inhibition [%]
18 | Fc1ccc(-c2nn3ccccc3c2-c2ccncc2)cc1 | 3.89
19 | COc1cc2c(cc1Nc1nc(Nc3ccsc3C(N)=O)c3cc[nH]c3n1)N(C(=O)CN(C)C)CCC2(C)C | 3.61
20 | CN1CCC(n2cnc(-c3ccc(F)cc3)c2-c2ccnc(N)n2)CC1 | 0.5
21 | FC(F)(F)c1cccc(-c2nn3ncccc3c2-c2ccnc(Nc3ccc4c(c3)OCCO4)n2)c1 | 0.41
22 | CC1=C(C(=O)Nc2cc(Cl)c3[nH]ncc3c2)C(c2ccc(C(F)(F)F)cc2)CC(=O)N1 (stereo not drawn) | 27.6
23 | CS(=O)(=O)CCNCc1ccc(-c2ccc3ncnc(Nc4ccc(OCc5ccccc5)c(C(F)(F)F)c4)c3c2)o1 | 2.93
24 | Nc1nc(-c2ccc(F)cc2)c(-c2ccc3ncccc3n2)s1 | 0.69
25 | COc1cc(Nc2nccc(Nc3ccc4c(C)n[nH]c4c3)n2)cc(OC)c1OC | 3.29
26 | CN(C)CCOc1ccc(-c2nc(-c3ccncc3)c(-c3ccc4c(c3)CC/C4=N\O)[nH]2)cc1 | 2.17
27 | CCn1c(-c2nonc2N)nc2c(C#CC(C)(C)O)ncc(OC3CCNCC3)c21 | 31.1
28 | [O-][S+]1CCN(Cc2ccc(-c3ccc4ncnc(Nc5ccc(OCc6cccc(F)c6)c(Cl)c5)c4c3)o2)CC1 | 3.87
29 | COc1ccc(-c2cc(-c3c[nH]nc3-c3ccccn3)ccn2)cc1 | 1.9
30 | Cc1ccc2c(-c3ccnc(Nc4ccccc4)n3)c(-c3ccc(F)cc3)nn2n1 | 1.32
31 | COc1ccc(-c2oc3ncnc(N)c3c2-c2ccc(NC(=O)Nc3cc(C(F)(F)F)ccc3F)cc2)cc1 | 4.53
32 | CCCN(CCS(C)(=O)=O)Cc1ccc(-c2ccc3ncnc(Nc4ccc(OCc5cccc(F)c5)c(Cl)c4)c3c2)o1 | 1.66
33 | CCn1c(-c2nonc2N)nc2c(C#CC(C)(C)O)nc(OC[C@H](N)c3ccccc3)cc21 | 23.8
